PubChem BioAssay (NCATS)
Results filed as inconclusive are left out. Entries that show only a call come without a potency. A number with no mark means an inactive call. The source made the active and inactive calls. Calls come from the whole dose curve; as a rule, active = well fitted inhibition curve with a large enough effect; inconclusive = small, poorly fitted or top-dose-only effect; inactive = flat fitted curve, though single readings scatter.

Target: Calcium and integrin-binding protein 1 (Homo sapiens) (UniProt Q99828)
Assay: Primary qHTS for Identification of Calcium Integrin Binding Protein 1 (CIB1) Competitor (AID 1508620); note: top concentration of the series differs between compounds
Conditions: CIB1-GST / FITC-alphaIIb peptide fluorescence polarization; series mostly up to 114 µM
Method in brief: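 Fluorescence polarization competition: GST-tagged CIB1 (1 uM final) preincubated with compound 15 min at room temperature, then FITC-labelled alphaIIb peptide (100 nM final) added. After 15 min at room temperature, polarization read at Ex 480/Em 540.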

Calcium and integrin-binding protein 1 (Homo sapiens), sequence (Q99828 whole entry, looked up): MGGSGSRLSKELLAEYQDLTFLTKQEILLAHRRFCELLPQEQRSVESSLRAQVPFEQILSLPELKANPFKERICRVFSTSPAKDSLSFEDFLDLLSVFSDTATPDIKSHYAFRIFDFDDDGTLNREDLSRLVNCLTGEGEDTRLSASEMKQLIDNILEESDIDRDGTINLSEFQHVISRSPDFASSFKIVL

SMILES	Potency	activity change, negative = inhibition
Cc1nc(-c2cn3c(n2)-c2ccc(-c4cnn(C(C)(C)C(N)=O)c4)cc2OCC3)n(C(C)C)n1	inactive	
C=C(C(=O)O)[C@@H]1CC=C(CCC(C)=O)[C@@H](C)CC1	inactive	
CCOC(=O)c1cnc2ccc(-c3cncc(NS(=O)(=O)c4ccccc4)c3)cn12	inactive	
C[C@@]12C(=O)N(c3ccc(C(=O)Nc4cccc5cccnc45)cc3)C(=O)[C@@H]1[C@@H]1C=C[C@H]2C1	inactive	
COc1cc(N2CCOCC2)ccc1NC(=O)c1csc(-c2cccnc2)n1	inactive	
C[C@@H]1O[C@@H](O[C@H]2[C@H](OC(=O)[C@]34CCC(C)(C)C[C@H]3C3=CCC5[C@@]6(C)C[C@H](O)[C@H](O[C@@H]7O[C@H](C(=O)O)[C@@H](O)[C@H](O)[C@H]7O)[C@@](C)(CO)C6[C@H](O)C[C@@]5(C)[C@]3(C)C[C@H]4O)O[C@@H](CO)[C@@H]2O)[C@H](O)[C@H](O)[C@H]1O[C@@H]1OC[C@@H](O)[C@H](O[C@H]2OC[C@](O)(CO)[C@H]2O)[C@H]1O (stereo partly drawn)		1.16% [at 12.4 µM]
C/C=C(/C=C(C)/C=C/C=C/C=C(\C)C(=O)C12OC1C(O)(CCO)NC2=O)C(=O)OC (stereo not drawn)	inactive	
CN(C)[C@@H]1CCc2[nH]c3ccc(NC(=O)c4ccc(F)cc4)cc3c2C1	inactive	
NC(=O)C1=CC2C3C=CC2C(OC3=O)O1 (stereo not drawn)	inactive	
COc1ccc(NC(=O)c2ccc(C(=N)N(C)C)cc2)c(C(=O)Nc2ccc(Cl)cn2)c1	inactive	
CCCCc1ccc(NS(=O)(=O)c2ccc(F)cc2)cc1	inactive	
CC12CCC3C1C(c1c(cc(O)c(C(=O)c4ccccc4)c1O)O2)C3(C)C (stereo not drawn)	inactive	
COc1cc([C@H]2O[C@H](c3cc(OC)c4c(c3)OCO4)[C@H](C)[C@H]2C)cc(OC)c1OC	inactive	
N#CC(CCCN1CCC(O)(c2ccc(Cl)cc2)CC1)(c1ccccc1)c1ccccc1	inactive	
C[C@@H](Nc1ncnc2[nH]c(-c3ccc(O)cc3)cc12)c1ccccc1	inactive	
COc1c2c(c(C)c3c1C(=O)OC3)O[C@@]1(C)C[C@@H](OC(C)=O)[C@]34O[C@](OC)(CC[C@]3(C)[C@H]1C2)OC4(C)C	inactive	
CC(=O)CC(=O)Nc1ccc(Cl)c(C(F)(F)F)c1	inactive	
C=C(C(=O)OC[C@H]1O[C@@H](OC(=O)/C=C/c2ccccc2)[C@H](O)[C@@H](O)[C@@H]1O)C(O)CO (stereo partly drawn)	inactive	
C=C1CO[C@@]2(O[C@H]3CC4C5CC=C6C[C@@H](O)C[C@@H](O[C@@H]7OC[C@H](O)[C@H](O[C@@H]8OC[C@@H](O)[C@H](O)[C@H]8O)[C@H]7O[C@@H]7O[C@@H](C)[C@H](OC(C)=O)[C@@H](OC(C)=O)[C@H]7OC(C)=O)[C@]6(C)C5CC[C@]4(C)[C@@H]3[C@@H]2C)[C@@H](O)[C@H]1OC1OC(C)C(O)C(O)C1O (stereo partly drawn)		-5.12% [at 12.4 µM]

SMILES	Potency	activity change, negative = inhibition
CC[C@H](C)/C=C(C)/C=C/C1=CC2=CC(=O)[C@]3(C)OC(=O)[C@@H](C(C)=O)[C@@H]3C2=CO1	inactive	
O=C(Nc1ccc(Cl)cc1)Nc1cccc(-c2cccc(N3CCCC3)n2)c1	inactive	
CC/C(C)=C/C(=O)OC1C(OC2(C)CCC3C(C4C(C)CCC42)C3(C)C)OC(C)C(O)C1O (stereo not drawn)	inactive	
CC(C)(C)Oc1ccc(OCC2Cc3ccccc3CN2C(=O)c2cccc3ccccc23)cc1 (stereo not drawn)	inactive	
C/C=C(\C)C(=O)O[C@H]1C=C(CO)C(=O)[C@H](OC(C)=O)[C@H]1C(C)C	inactive	
C=C[C@H](/C=C\c1ccc(O)cc1)c1ccc(O)cc1	inactive	
C=C1C(=O)O[C@@H]2C[C@@]3(C)C[C@@H](O)C[C@H](C)C3=C[C@H]12	inactive	
C=C1CC[C@@H]2[C@](C)(CO)[C@H](O)CC[C@@]2(C)[C@@H]1CC(=O)C1=CCOC1=O	inactive	
CC[C@@H](C)Nc1cc(C(=O)NC2CC3CCC(C2)N3c2ccc(C(=O)C3CC3)cn2)c(C)cc1C(N)=O (stereo partly drawn)	inactive	
CC(C)NCCCn1c(Sc2cc3c(cc2I)OCO3)nc2c(N)ncnc21	inactive	
C=C1C(=O)O[C@@H]2[C@H]1CCC(C)=C(CCC(=O)O)[C@@]2(C)O	inactive	
CN(C)C(CCOc1cccc2ccccc12)c1ccccc1 (stereo not drawn)	inactive	
CC(=O)O[C@@H]1C[C@]2(C)[C@@]3(CCC4[C@@]5(C)CC[C@H](O[C@@H]6O[C@H](C(=O)O)[C@@H](O)[C@H](OC7OC(CO)C(O)C(O)[C@H]7O[C@@H]7O[C@@H](C)[C@H](O)[C@@H](O)[C@H]7O[C@@H]7OC[C@](O)(CO)[C@H]7O)[C@H]6OC6OC(CO)C(O)C(O)C6O)C(C)(C)C5CC[C@]42C)OC[C@@]12CCC(C)(C)CC23 (stereo partly drawn)		-0.726% [at 12.4 µM]
O=C(NCCCCCCCCNC(=O)C(Cl)Cl)C(Cl)Cl	inactive	
CC(CCC1(O)OC2CC3C4CC=C5C[C@@H](O[C@@H]6O[C@H](CO)[C@@H](O[C@@H]7O[C@@H](C)[C@H](O)[C@@H](O)[C@H]7O)[C@H](O)[C@H]6O[C@@H]6O[C@@H](C)[C@H](O)[C@@H](O)[C@H]6O)CC[C@]5(C)C4CC[C@]3(C)[C@@]2(O)[C@@H]1C)CO[C@@H]1O[C@H](CO)[C@@H](O)[C@H](O)[C@H]1O (stereo partly drawn)	inactive	
CC(=O)Nc1nc(C)c(-c2nc(N3CCCC(O)C3)no2)s1 (stereo not drawn)	inactive	
Nc1nc(O)c(C2=C3C(=Nc4ccccc43)C(=O)NCC2)[nH]1	inactive	
CN1CCN(c2ccc(Nc3cc(-c4cccc(-n5ccc6cc(C7CC7)cc(F)c6c5=O)c4CO)cn(C)c3=O)nc2)CC1	inactive	
C=C(C)C(=O)O[C@H]1[C@H]2C(=C)C(=O)O[C@@H]2C[C@@H](C)[C@@H]2O[C@@H]2C(=O)[C@](C)(O)[C@@H]1OC(=O)C(=C)C	inactive	
